Screening results deposited in PubChem by National Center for Advancing Translational Sciences (NCATS).
Most compounds without a hit are left out; they make up all but 2.4% or so of the library.
POLI inh: qHTS for Inhibitors of Polymerase Iota. actives 1% (n = 390,000). Potency, µM (titrated, usually from 115 µM), usual class: inhibitors. Pol iota fluorescent replication assay, 10 min. DNA polymerase iota (Homo sapiens), Q9UNA4
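Pol iota at 10 nM preincubated 15 min with compounds at room temperature; reaction started with fluorescent substrate, 50 nM final. Fluorescence read kinetically at 0 and 10 min; buffer-only wells as negative control.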
Pol kappa inh: qHTS for Inhibitors of Polymerase Kappa; purified Pol kappa, fluorescent DNA synthesis assay, 10 min; Potency, µM (highest dose often 107 µM), hits mostly inhibitors; actives 0.53% (n = 400,000); AID 588579, 2011
Target sequence (Q9UBT6 whole entry, looked up): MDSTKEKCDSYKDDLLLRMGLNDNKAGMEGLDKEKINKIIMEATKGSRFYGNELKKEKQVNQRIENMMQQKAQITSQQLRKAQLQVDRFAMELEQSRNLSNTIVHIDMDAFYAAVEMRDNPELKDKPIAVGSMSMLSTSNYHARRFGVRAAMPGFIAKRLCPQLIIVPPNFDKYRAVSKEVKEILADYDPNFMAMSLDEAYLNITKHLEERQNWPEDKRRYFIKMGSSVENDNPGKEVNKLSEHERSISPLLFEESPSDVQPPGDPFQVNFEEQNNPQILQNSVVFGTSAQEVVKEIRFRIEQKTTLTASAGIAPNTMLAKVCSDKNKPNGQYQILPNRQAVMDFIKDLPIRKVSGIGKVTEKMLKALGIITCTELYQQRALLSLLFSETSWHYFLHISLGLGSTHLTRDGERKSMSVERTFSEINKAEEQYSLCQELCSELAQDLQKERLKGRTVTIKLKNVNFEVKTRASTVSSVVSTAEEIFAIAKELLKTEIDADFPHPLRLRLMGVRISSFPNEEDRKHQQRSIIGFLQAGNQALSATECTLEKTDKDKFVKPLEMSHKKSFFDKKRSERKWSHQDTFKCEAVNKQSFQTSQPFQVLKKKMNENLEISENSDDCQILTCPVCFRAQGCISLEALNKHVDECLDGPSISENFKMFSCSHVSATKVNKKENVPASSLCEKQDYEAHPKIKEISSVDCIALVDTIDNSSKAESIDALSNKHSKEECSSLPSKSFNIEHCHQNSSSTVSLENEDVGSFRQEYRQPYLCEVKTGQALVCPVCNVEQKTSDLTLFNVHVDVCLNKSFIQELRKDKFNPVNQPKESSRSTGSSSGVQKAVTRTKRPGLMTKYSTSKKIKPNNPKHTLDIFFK
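Fluorescent qHTS in 1536-well format: enzyme (10 nM) and compound sat 15 min at room temperature before 50 nM substrate (final) was added. Signal taken at 0 and 10 min; no-enzyme buffer wells were negative controls.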
POLH inh: qHTS for Inhibitors of Polymerase Eta; actives 1.2% (n = 390,000); AID 588591, 2011; recombinant Pol eta, fluorescent DNA replication assay; Potency, µM (top dose mostly 114 µM), most hits filed as inhibitors; DNA polymerase eta (Homo sapiens), Q9Y253
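Pol eta at 10 nM preincubated with compounds 15 min at room temperature; reaction started with fluorescent substrate (50 nM final) and read kinetically at 0 and 10 min.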
Pol beta inh: qHTS Assay for Inhibitors of DNA Polymerase Beta; Pol beta primer extension/strand displacement, fluorescence kinetic; Potency, µM (highest dose often 114 µM), usual class: inhibitors; actives 1.3% (n = 340,000); AID 485314, 2010
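Kinetic readout of DNA synthesis with strand displacement by Pol beta. Compound and 10 nM enzyme sit 15 min at room temperature; 50 nM substrate starts the reaction, read immediately and at 10 min.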
L3MBTL1 inh-1: qHTS Assay for the Inhibitors of L3MBTL1; Lethal(3)malignant brain tumor-like protein 1 (Homo sapiens), Q9Y468; AlphaScreen L3MBTL1–H3K9me1 peptide binding; Potency, µM (highest dose often 57.1 µM), actives largely listed as inhibitors; actives 0.66% (n = 230,000); also: nearly all actives have a fitted effect of over 60% in size
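AlphaScreen assay: L3MBTL1 (50 nM final) was preincubated 30 min at room temperature with biotinylated H3(1-15)K9me1 peptide (75 nM final), then 30 min with library compounds; streptavidin donor and nickel chelate acceptor beads (10 ug/mL final) added, 30 min dark.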
L3MBTL1 inh-2: qHTS Assay for the Inhibitors of L3MBTL1: Hit Validation. actives 91% (n = 500). AID 540279, 2011. Potency, µM, usual class: inhibitors. L3MBTL1 methyl-lysine binding inhibition, biochemical qHTS. shares compounds with L3MBTL1 inh-1; also: nearly all actives have a fitted effect of over 70% in size
AlphaScreen ctr2: qHTS Assay for the Inhibitors of L3MBTL1: Hit Validationin AlphaScreen Counterscreen | 500 tested, under 10 active | shares compounds with L3MBTL1 inh-1 | AlphaScreen counterscreen, signal inhibition | Potency, µM (highest dose often 57.1 µM), usual class: inhibitors
Each line names hits and unclear results; the compound was inactive in the other large screens (follow-up assays come after a bar, where shown); ! = repeats disagree. Calls follow the shape of the dose curve; as a rule, active = well fitted curve in the direction sought with a large enough effect; inconclusive = small, poorly fitted or top-dose-only effect, or another doubt; inactive = no such curve, though single readings can be large; an effect the other way counts as inactive or inconclusive.

Clc1ccc(-c2cn3cc(Cl)ccc3n2)cc1	none (no result: L3MBTL1 inh-1)
CCc1ccc(/C=C2\C(=N)N3N=C(CC(=O)N4CCCCC4)SC3=NC2=O)cc1	POLI inh inconclusive, Pol kappa inh inconclusive (no result: L3MBTL1 inh-1)
COc1ccccc1CNC(=O)c1cn(C)c2ccc(S(=O)(=O)N(C)C3CCCCC3)cc2c1=O	none (no result: L3MBTL1 inh-1)
CCc1ccc(OCC(=O)NNC(=S)NC(=O)C2CC2)c(Br)c1	none (no result: L3MBTL1 inh-1)
COc1cnc(-c2ccccn2)nc1Oc1ccccc1	L3MBTL1 inh-1 32µM | L3MBTL1 inh-2 21 | AlphaScreen ctr2 inactive
O=C1C(=O)c2ccccc2C(O)=C1c1ccccc1F	none (no result: L3MBTL1 inh-1)
O=C(Nc1ccc(F)cc1F)c1noc2c1CCC2	POLI inh 18µM, POLH inh 20µM, Pol beta inh 22µM, L3MBTL1 inh-1 32µM | L3MBTL1 inh-2 6.7 | AlphaScreen ctr2 inactive
O=C(CSc1nnc(-c2ccc(C(F)(F)F)cn2)o1)Nc1ccccc1Cl	L3MBTL1 inh-1 32µM | L3MBTL1 inh-2 21 | AlphaScreen ctr2 inactive
O=C(O)c1cc(-c2ccco2)nc2ccc(Br)cc12	POLI inh 2.8µM!, Pol kappa inh 7.1µM!, POLH inh 2.5µM!, Pol beta inh 3.2µM!, L3MBTL1 inh-1 4.5µM | L3MBTL1 inh-2 2.4 | AlphaScreen ctr2 inactive
Cc1ccc(C)c(/C(O)=C2/C(=O)C(=O)N(CCN3CCOCC3)C2c2ccco2)c1 (configuration not stated)	POLI inh inconclusive, Pol kappa inh inconclusive, POLH inh 22µM, Pol beta inh 7.1µM, L3MBTL1 inh-1 25µM | L3MBTL1 inh-2 11 | AlphaScreen ctr2 inactive
CCN(CC)S(=O)(=O)c1nnc(NC(=O)c2ccc(C)cc2)s1	none (no result: L3MBTL1 inh-1)
CC1CCN(Cc2c(O)ccc3c2O/C(=C\c2ccco2)C3=O)CC1	POLI inh inconclusive, Pol kappa inh inconclusive, POLH inh 56µM, Pol beta inh 11µM, L3MBTL1 inh-1 10µM | L3MBTL1 inh-2 27 | AlphaScreen ctr2 inactive
CCOC(=O)CSc1nc(-c2ccccn2)ncc1OC	L3MBTL1 inh-1 22µM | L3MBTL1 inh-2 27 | AlphaScreen ctr2 inactive
CN(CC(=O)Nc1ccccc1Br)C(=O)c1sccc1-c1ccccc1	none (no result: Pol beta inh)
COc1ccc(-n2c(SCC(=O)O)nc3sc4c(c3c2=O)CCCC4)cc1	none (no result: L3MBTL1 inh-1)
CCOc1cc(C(=O)Nc2cc(C)ccn2)cc(OCC)c1OCC	none
O=C(C1=C(O)C(=O)N(c2nc3ccc(Cl)cc3s2)C1c1ccco1)c1ccco1 (configuration not stated)	POLI inh 7.9µM, Pol kappa inh 40µM, POLH inh 20µM, L3MBTL1 inh-1 20µM (no result: Pol beta inh) | L3MBTL1 inh-2 6 | AlphaScreen ctr2 inactive
Cc1cc(C)c2nc(N3C(=O)C(O)=C(C(=O)c4ccco4)C3c3cccc(O)c3)sc2c1 (configuration not stated)	POLI inh inconclusive, POLH inh inconclusive, L3MBTL1 inh-1 32µM (no result: Pol beta inh) | L3MBTL1 inh-2 24 | AlphaScreen ctr2 inactive
CCS(=O)(=O)N1Cc2ccccc2CC1C(=O)Nc1nnc(SCc2ccc(C#N)cc2)s1 (configuration not stated)	POLI inh inconclusive, Pol kappa inh inconclusive, POLH inh inconclusive, Pol beta inh 10µM, L3MBTL1 inh-1 18µM | L3MBTL1 inh-2 3.4 | AlphaScreen ctr2 inactive
Cc1ccc2nc(SCC(=O)Nc3ccc(C(N)=O)cc3)[nH]c2c1	none (no result: L3MBTL1 inh-1)
COc1cc(/C=C/[N+](=O)[O-])ccc1OCc1cccc(C(=O)O)c1	POLI inh inconclusive, Pol kappa inh 25µM, POLH inh 32µM, Pol beta inh 32µM, L3MBTL1 inh-1 28µM | L3MBTL1 inh-2 inconclusive | AlphaScreen ctr2 inactive
O=C(Nc1ccc2nc(-c3ccco3)c(-c3ccco3)nc2c1)NC1CC1	POLI inh 1.3µM, Pol kappa inh 10µM, POLH inh 1.3µM, Pol beta inh 3.5µM, L3MBTL1 inh-1 4µM | L3MBTL1 inh-2 2.4 | AlphaScreen ctr2 inactive
Cc1cccc(-c2nn(C(=S)Nc3ccccc3)cc2-c2ccnc3ccccc23)n1	none (no result: POLI inh, POLH inh, Pol beta inh, L3MBTL1 inh-1)
Cc1csc(=O)n1CCC(=O)OCC(=O)NCc1ccccc1	none (no result: POLI inh, Pol kappa inh, Pol beta inh, L3MBTL1 inh-1)
Cc1ccc(N=C2NC(=O)/C(=C\c3ccco3)S2)cc1	POLI inh 32µM, Pol kappa inh inconclusive, POLH inh 14µM, Pol beta inh inconclusive, L3MBTL1 inh-1 20µM | L3MBTL1 inh-2 27 | AlphaScreen ctr2 inactive
COc1cc(Cl)c(C)cc1NC(=O)c1nn(-c2ccc(C)cc2)c(=O)n(C)c1=O	none (no result: L3MBTL1 inh-1)
COc1cc(/C=C2\C(=N)N3N=C(C(C)C)SC3=NC2=O)ccc1OCCOc1ccc(NC(C)=O)cc1	none (no result: L3MBTL1 inh-1)
O=C(Cn1nc2c(cc1=O)CCCC2)NCc1ccc(Cl)cc1	none (no result: L3MBTL1 inh-1)
CC(C)c1ccc(NS(=O)(=O)c2ccc3[nH]cc(C(=O)NCCc4ccccc4)c(=O)c3c2)cc1	Pol beta inh inconclusive (no result: L3MBTL1 inh-1)
Cc1cc(NC(=O)CSc2nc(-c3cccnc3)ccc2C#N)no1	none
COc1ccc(CNC(=O)c2cnc(C)cn2)cc1	POLI inh inconclusive, POLH inh 16µM, Pol beta inh 28µM, L3MBTL1 inh-1 22µM | L3MBTL1 inh-2 17 | AlphaScreen ctr2 inactive
CCOc1ccccc1NC(=O)Cn1c(=O)oc2cc(S(=O)(=O)NCc3ccccc3)ccc21	none (no result: L3MBTL1 inh-1)
CC(C)CCC(CCN1CCCC1)c1ccc2c(c1)OCO2 (configuration not stated)	L3MBTL1 inh-1 28µM | L3MBTL1 inh-2 21 | AlphaScreen ctr2 inactive
CCn1c(Cc2ccccc2)nnc1SCC(=O)c1c(N)n(C2CC2)c(=O)[nH]c1=O	none (no result: Pol beta inh)
Cc1cc(C)n(-c2nnc3c4ccccc4n(C)c3n2)n1	L3MBTL1 inh-1 28µM | L3MBTL1 inh-2 inconclusive | AlphaScreen ctr2 inconclusive
CC(C)[C@H](NC(=O)c1ccccc1Cl)C(=O)Nc1nc(-c2ccccn2)cs1	L3MBTL1 inh-1 35µM | L3MBTL1 inh-2 24 | AlphaScreen ctr2 inactive
COCCOC(=O)c1c(C)nc(SCC(=O)Nc2ccc(OC)cc2)c(C#N)c1-c1ccco1	POLI inh inconclusive, POLH inh inconclusive (no result: L3MBTL1 inh-1)
CC(=O)c1c(COC(=O)c2ccncc2)nc2ccccc2[n+]1[O-]	POLI inh inconclusive, POLH inh inconclusive, L3MBTL1 inh-1 35µM | L3MBTL1 inh-2 inconclusive | AlphaScreen ctr2 inactive
